Only a sample is shown.
aSyn UTR act: Activators working through SNCA 5'UTR binding (MLPCN); alpha-synuclein 5'UTR reporter, activators screen; activity score, % (tested at 7.5 µM), hits read low; 7.1% of 300,000 active; in the data active = activity score below about -60%
Large screens that a line does not name were inactive.

CCC(=O)NCCc1nc2cc(NC(=O)COc3ccccc3)ccc2n1C	aSyn UTR act -113
Cc1oc(C(C)(C)C)cc1C(=O)Nc1ccc2c(c1)OCCO2	aSyn UTR act -179
Cc1cnc(C(=O)Nc2ccc(F)cc2)cn1	aSyn UTR act -101
N#C/C(=C/c1ccc(N2CCOCC2)o1)C(=O)Nc1ccccc1	aSyn UTR act -152
CCOC(=O)N1CCN(C(=O)CCNS(=O)(=O)c2ccc3c(c2)c(=O)n(C)c(=O)n3C)CC1	aSyn UTR act -153
COc1cc2c(cc1O)CC[C@@H]1[C@@H]2CC[C@]2(C)[C@@H](O)CC[C@@H]12	none
Cc1cc2sc3ccccc3c(=O)c2c(C)c1O	aSyn UTR act -96
Cc1nnc(NC(=O)c2cccc(Br)c2)s1	aSyn UTR act -95.9
CCCCNc1ncnc2c1cnn2-c1ccccc1	aSyn UTR act -259.8
S=C(Nc1ccccc1)Nc1ccc(OCc2ccc(Cl)cc2Cl)cc1	none
CC(=O)Nc1nnc(COc2ccc(Cl)cc2)s1	aSyn UTR act -109
Cc1ccc(NC(=O)CNC(=O)c2ccccc2F)cc1Cl	aSyn UTR act -69
O=C(NCc1ccco1)Nc1ccc2nsnc2c1	aSyn UTR act -76
O=S1(=O)CCN2C=C(Br)C=C(Br)C2=N1	aSyn UTR act -72
OCCN(CCO)CC(O)COc1ccc(C23CC4CC(CC(C4)C2)C3)cc1 (centres undefined)	none
Cc1nn(C)c(=O)n1-c1ccc(OCc2ccccc2)cc1	aSyn UTR act -104
COc1ccc(C(CC(=O)Nc2nccs2)n2cccc2)cc1 (centres undefined)	aSyn UTR act -168.5
O=[N+]([O-])c1ccccc1NCCOc1ccccc1	aSyn UTR act -227
COc1ccc(Nc2nc(N)nc(CSC(=S)N3CCCCC3)n2)cc1	aSyn UTR act -62.4
Cc1[nH]c2ccccc2c1/C=C(\C#N)C(=O)NC1CC1	aSyn UTR act -80.0
COc1ccccc1NC(=O)/C=C\c1ccco1	aSyn UTR act -84
CC(C)(C)c1ccc(NC(=O)c2ccccc2)c([N+](=O)[O-])c1	aSyn UTR act -100
O=C(NCc1ccco1)c1cc(-c2ccccc2)on1	aSyn UTR act -161
COC(=O)c1sc(NC(=O)c2ccoc2C)nc1C	aSyn UTR act -136.1
Cc1ccc(C(=O)Nc2ccc3c(c2)nc(CCNC(=O)c2ccco2)n3C)cc1	aSyn UTR act -104
COc1cccc2cc(CC(=O)c3cc(C)ccc3C)c(=O)oc12	aSyn UTR act -116.5
O=C(COC(=O)Cn1cnc2ccccc21)Nc1cc2c(cc1Cl)C(=O)c1ccccc1C2=O	aSyn UTR act -161.7
CNc1nc(-c2ccc([N+](=O)[O-])cc2)cs1	aSyn UTR act -134.7
CC(=O)Nc1ccc(Nc2ncnc3c2cnn3-c2cccc(C)c2)cc1	aSyn UTR act -159
Cc1ccc(C(=O)Nc2ncccc2O)o1	aSyn UTR act -84.2
CCOc1ccc(Nc2cc(C)c3ccccc3n2)cc1	aSyn UTR act -85
O=C(C1CC1)N1CCN(c2nc3ccccc3s2)CC1	aSyn UTR act -84
COc1cc(OC)cc(-c2nc3cc(C)ccc3o2)c1	aSyn UTR act -216
O=C(CSc1ccc(-c2cccs2)nn1)c1cccs1	aSyn UTR act -68
O=C(NCC1COc2ccccc2O1)c1cccs1 (centres undefined)	aSyn UTR act -64
CC(=O)N(C(C)=O)n1c(C)nc2sc3c(c2c1=O)CCCC3	none
Cc1nc(-c2noc(-c3ccc(Cl)cc3)n2)c(C(F)(F)F)o1	aSyn UTR act -103
Fc1ccc(Nc2ccnc(Nc3ccc(F)cc3)n2)cc1	aSyn UTR act -93
Oc1cccc(/C=N/Nc2cccc3cccnc23)c1	aSyn UTR act -142
C=CCn1c(Sc2ccccc2)nc2c1c(=O)[nH]c(=O)n2C	none
Cc1ccc(NC(=O)c2ccc(OC(=O)c3ccco3)cc2)cc1	aSyn UTR act -122
COCc1nc2oc3ccccc3c(=O)c2cc1C(=O)OC	aSyn UTR act -89
COc1ccc(C(=O)NCCn2cc(SCC(=O)Nc3nnc(C)s3)c3ccccc32)cc1	aSyn UTR act -69.4
COc1ccc2c(c1OC)C(=O)N1c3ccccc3SC21 (centres undefined)	aSyn UTR act -142
Cc1cnn(-c2cc(Oc3ccccc3)ncn2)c1	aSyn UTR act -216
Brc1ccc(-c2nc3ccccc3s2)s1	aSyn UTR act -115
CCOc1ccc(Nc2nc(N)c3ccccc3n2)cc1	none
CCOc1ccc(OCCn2nnc3ccccc3c2=O)cc1	aSyn UTR act -121
COc1ccc(C(=O)NCCc2ccccc2)cc1OC	aSyn UTR act -97
Cc1noc(/C=C/Nc2ccc(F)cc2F)c1[N+](=O)[O-]	aSyn UTR act -174.8
Cc1cccc(C(=O)NC(C(=O)Nc2nc(-c3ccccn3)cs2)C(C)C)c1 (centres undefined)	none
COCCNc1nc(N)c([N+](=O)[O-])c(NC2CCCCC2)n1	none
CCC(=O)NCCc1nc2cc(NC(=O)c3ccc(F)cc3)ccc2n1C	aSyn UTR act -122
Cc1cc(C)n2nc(-c3ccc(Cl)cc3)cc2n1	aSyn UTR act -129
COC(=O)c1ccccc1OCCCOc1ccc(C=O)cc1OC	aSyn UTR act -107
CC1=CCC(COC(=O)Nc2ccccc2)CC1 (centres undefined)	aSyn UTR act -139
O=C(c1ccccc1)c1cnc(-c2ccccc2)s1	aSyn UTR act -99
Cc1cnc(C(=O)Nc2ccc(OC(F)(F)F)cc2)cn1	aSyn UTR act -239
O=C(CO/N=C/c1ccccc1O)N1CCc2ccccc21	aSyn UTR act -67
CCC(C)NC(=O)Nc1ccc(Br)cc1 (centres undefined)	aSyn UTR act -73
COc1ccc(CN=C2Nc3ccccc3CS2)cc1	aSyn UTR act -85
C/C(=N\OC(=O)NC(C)C)c1sc(-c2ccccc2)nc1C	aSyn UTR act -141
CCCCOc1ccc(C(=O)C(CN2CCOCC2)c2ccccc2)cc1 (centres undefined)	aSyn UTR act -134
COc1cccc(N2CCN(C(=O)c3ccc4nc(N5CCCCC5)sc4c3)CC2)c1	aSyn UTR act -153
C/C(=N/NC(=O)c1ccc(C)s1)c1cccnc1	aSyn UTR act -70
CS(=O)(=O)c1ccc2nc(NC(=O)c3cccc([N+](=O)[O-])c3)sc2c1	aSyn UTR act -136
CC(C)c1ccc2c(c1)C(N1CCNCC1)Cc1ccc(F)cc1S2 (centres undefined)	none
O=[N+]([O-])c1ccc(O)c(C=Nc2ccc3nc(-c4ccccc4)[nH]c3c2)c1	aSyn UTR act -166.2
COc1cc(C=O)ccc1Oc1nnnn1-c1ccc(C(N)=O)cc1	aSyn UTR act -68
CC(=O)c1cccc(NC(=O)c2ccc(Br)o2)c1	aSyn UTR act -71.1
Cc1cccn2c(=O)c(C=Nc3ccccc3)c(NCc3ccco3)nc12	aSyn UTR act -118
CC1=NN(c2ccccc2)C(=O)/C1=C\c1cc(C)n(-c2ccccc2)c1C	aSyn UTR act -82
COc1cccc2sc(N(CCCN(C)C)C(=O)c3ccc(S(=O)(=O)N4CCc5ccccc5C4)cc3)nc12	none
Cc1ccc(-c2nc(NC(=O)c3nn(C)cc3[N+](=O)[O-])sc2C)cc1	none
CCCC(=O)NC(c1ccc(Cl)cc1Cl)c1ccc2cccnc2c1O (centres undefined)	none
N#Cc1ccc(NC(=O)Nc2ccc(Oc3ccc(NC(=O)Nc4ccc(C#N)cc4)cc3)cc2)cc1	none
CN(C)c1ccc(N=Nc2nc3ccccc3n2C)cc1	aSyn UTR act -116.5
CCN(CC)S(=O)(=O)c1cccc(C(=O)N[C@H](C(=O)Nc2nc3ccc(F)cc3s2)C(C)C)c1	aSyn UTR act -83
CCOc1ccc(-c2cc(CCCC(=O)NCCc3ccc(OC)c(OC)c3OC)no2)cc1	none
CCOC(=O)C1=C(Cc2ccc(C)cc2)C(=O)c2ccccc2C1=O	aSyn UTR act -65.4
Cc1c(C)c(C)c2[nH]c(-c3ccc4c(c3)OCO4)nc2c1C	aSyn UTR act -75.7
O=C(OCc1nc2ccccc2s1)c1cccs1	aSyn UTR act -197
CN(C)c1ccc(N=Cc2nc(-c3ccccc3)oc2OC(=O)c2cccc(Br)c2)cc1	aSyn UTR act -166

Screening results (PubChem)
